Hits are enriched below; roughly 19% of the tested compounds scored in any of these assays.
HepG2 tox – kills HepG2 cells in TGF-b inhibitor counter-screen; Potency, µM (series often up to 46.1 µM), without a hit: at the top dose activity change, negative = cytotoxicity, usual class: cytotoxic; HepG2 CAGA-GFP viability, ATP luminescence, 18 h; hit rate 0.76% among 410,000; AID 588856; note: potency is the fitted concentration of half-maximal effect
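CellTiter-Glo luminescence gave cytotoxicity after 18 hours at 37 degrees C. The cells were HepG2 CAGA-GFP in 1% FBS DMEM, stimulated with 500 pg/mL TGF-beta after compound addition. %Activity was normalised to no-cell wells (complete cell-killing) and DMSO (no toxicity), and curves were fitted and classified.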
IL1B secr inh – blocks inflammasome-driven IL-1 beta release. THP-1 LPS/ATP IL-1B secretion, AlphaLISA, 16 h; active compounds read low. activity change, % at 57.5 µM. hit rate 4.7% among 360,000. AID 743279; in the data active = activity change below about -50%; inconclusive = mostly about -30% to -49%; note: % is set by controls: 0 for no effect and ±100 for the full control effect
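THP-1 cells pretreated 1 hr with compounds (up to 57.5 uM final), then stimulated with LPS (250 ng/mL final) plus ATP (1.25 mM final); secreted IL-1B measured by AlphaLISA after 16 hr, decreased signal indicating inhibition.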
TGFb inhibitor – TGF-b pathway inhibition | HepG2 CAGA-GFP TGF-b/SMAD3 reporter, GFP fluorescence, 18 h; TGF-beta stimulated, 500 pg/mL final | Potency, µM (top dose mostly 46.1 µM), inactives show at the top dose activity, negative = inhibition, usual class: inhibitors | hit rate 1.2% among 410,000 | AID 588855; note: potency is the fitted concentration of half-maximal effect; % is set by controls: 0 for no effect and ±100 for the full control effect; nearly all actives have a fitted effect of over 65% in size
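HEPG2 CAGA-GFP cells (1000/well, DMEM with 1% FBS) were pre-incubated 2 h at 37 degrees C, given compound by pin tool, then stimulated with TGF-beta at 500 pg/mL final for 18 h before per-cell GFP fluorescence imaging.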
TDP1 cell noCPT – qHTS for Inhibitors of human tyrosyl-DNA phosphodiesterase 1 (TDP1): qHTS in cells in absence of CPT; hit rate 15% among 420,000; Potency, µM (doses to about 46.2 µM), for the others: top-dose activity change, negative = growth inhibition, most hits filed as inhibitors; DT40 Tdp1-/- hTDP1 cells, no CPT, ATP luminescence, 48 h; note: potency is the fitted concentration of half-maximal effect; % is set by controls: 0 for no effect and ±100 for the full control effect; nearly all actives have a fitted effect of over 55% in size
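Growth kinetics read by CellTiter-Glo luminescence after ≥48 hr at 37 °C. Cells: DT40 Tdp1-/- stably carrying human TDP1, 400 per well, compound exposure in the absence of CPT (DMSO vehicle).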
S-ASM inh – inhibitors of human secretory acid sphingomyelinase; hit rate 0.006% among 340,000; Potency, µM (top dose mostly 57.5 µM), without a hit: top-dose activity change, negative = inhibition, most hits filed as inhibitors; placental ASM, HMU-PC fluorogenic substrate, 60 min; note: potency is the fitted concentration of half-maximal effect
Target sequence (P17405 47-631 limits assumed): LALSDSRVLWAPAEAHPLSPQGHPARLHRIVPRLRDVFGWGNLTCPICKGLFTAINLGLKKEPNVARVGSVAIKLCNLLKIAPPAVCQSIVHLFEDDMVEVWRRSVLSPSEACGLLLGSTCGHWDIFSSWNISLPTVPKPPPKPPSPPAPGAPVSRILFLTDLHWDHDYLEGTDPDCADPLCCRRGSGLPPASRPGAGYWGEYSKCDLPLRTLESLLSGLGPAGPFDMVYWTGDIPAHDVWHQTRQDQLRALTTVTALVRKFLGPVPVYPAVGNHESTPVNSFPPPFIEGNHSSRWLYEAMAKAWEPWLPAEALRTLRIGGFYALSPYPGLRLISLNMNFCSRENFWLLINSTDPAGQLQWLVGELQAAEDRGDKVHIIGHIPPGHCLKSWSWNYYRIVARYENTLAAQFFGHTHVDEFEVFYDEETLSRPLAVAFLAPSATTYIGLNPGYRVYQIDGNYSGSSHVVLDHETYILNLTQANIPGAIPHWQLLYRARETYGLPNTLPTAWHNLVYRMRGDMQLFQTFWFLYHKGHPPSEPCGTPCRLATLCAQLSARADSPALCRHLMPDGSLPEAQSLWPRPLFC
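Human placenta-derived ASM enzyme was preincubated with compound for 10 minutes at room temperature, then given fluorogenic substrate HMU-PC0 (9 uM final) for 60 minutes at 37 °C; a pH 10 stop preceded fluorescence reading at Ex 386/Em 447 nm.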
TDP1 cell CPT – growth inhibition of DT40 Tdp1-/-;hTDP1 cells with camptothecin (screen for TDP1 inhibitors); chicken DT40 Tdp1-/-;hTDP1 cells + 20 nM CPT, ATP luminescence, 48 h; Potency, µM (top dose mostly 46.2 µM), without a hit: top-dose activity change, negative = growth inhibition, most hits filed as inhibitors; hit rate 12% among 420,000; AID 686979; note: potency is the fitted concentration of half-maximal effect; % is set by controls: 0 for no effect and ±100 for the full control effect; nearly all actives have a fitted effect of over 55% in size
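Chicken DT40 Tdp1-/- cells complemented with human TDP1, 400 cells/well, exposed to compounds plus 20 nM camptothecin for at least 48 h at 37 C; viability read as ATP content by CellTiter-Glo luminescence.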
Numbers without * were called inactive; ? = inconclusive; . = not tested or not shown; [ ] = another dose, or the depositor's remark. Unless noted, calls come from the whole dose curve; as a rule, active = well fitted curve in the direction sought with a large enough effect; inconclusive = small, poorly fitted or top-dose-only effect, or another doubt; inactive = no such curve, though single readings can be large; an effect the other way counts as inactive or inconclusive.

SMILES	HepG2 tox	IL1B secr inh	TGFb inhibitor	TDP1 cell noCPT	S-ASM inh	TDP1 cell CPT
Cc1cc(C)cc(NC(=O)CN2C(=O)C3CC=CCC3C2=O)c1 (stereo not given)	-2.4%	-12.5	4.2%	-2.9%	1.8%	-4.1%
COc1ccc(C(CC(=O)N2CCCC(C)C2)c2c(OC)cc(OC)c3c(-c4ccccc4)cc(=O)oc23)cc1 (stereo not given)	2.0%	-9.9	?	14.6µM*	-3.4%	?
C=CCN=c1scc(-c2ccco2)n1/N=C/c1ccc(O)c(O)c1O	-29.9%	-50.9*	-32.2%	5.8µM*	-1.0%	10.3µM*
CN(Cc1ccccc1)C(=O)c1ccco1	0.7%	-5.7	-0.5%	8.0%	1.4%	-17.3%
O=C(CCN1CCN(C/C=C/c2ccccc2)CC1)Nc1ccccc1	-4.1%	-15.4	41.9%	?	4.2%	-26.2%
CCc1ccc(S(=O)(=O)c2nnn3c2nc(NCc2ccccc2)c2cc(Cl)ccc23)cc1	-2.2%	.	3.1%	?	.	?
CN(C(=O)CO/N=C/c1ccc(Cl)cc1)c1ccccc1	0.8%	-51.1*	8.9%	-25.2%	-0.4%	-18.3%
CC(C)(C)NC(=O)CCN(/N=C/c1ccc([N+](=O)[O-])o1)C1=NS(=O)(=O)c2ccccc21	-9.7%	7.5	?	14.6µM*	-6.2%	18.4µM*
COc1ccc(/C=C2\C(=O)NC(=O)c3ccccc32)cc1OC	-3.1%	51.2	-6.5%	1.46µM*	149.9%	1.64µM*
COc1ccc(-c2cc(CCC(=O)N3CCN(c4cc(C)ccc4C)CC3)[nH]n2)cc1	-19.4%	-4.5	?	23.1µM*	-8.5%	?
Cc1cc(C)c2c(c1)/C(=N/Nc1ccc(S(N)(=O)=O)cc1[N+](=O)[O-])CCC2	-12.8%	26.3	-14.4%	?	-5.4%	?
C=C(C)COc1ccc(-c2ncncc2-c2ccccc2OC)c(O)c1	16.2%	-15.6	-6.8%	?	-4.0%	?
CCOC(=O)c1cccc(NC(=O)C2=C(C)C(=O)OC23CCCCC3)c1	-5.1%	.	.	?	.	?
c1coc(C2=NCCc3ccccc32)c1	-16.0%	4.3	3.8%	3.2%	0.4%	-12.9%
CCc1ccccc1NC(=O)CN1C(=O)COc2ccc(S(=O)(=O)N3CCCCCC3)cc21	-2.8%	.	-5.6%	?	.	-14.4%
COc1ccc(NS(=O)(=O)c2cccc(N/C(=N\S(=O)(=O)c3ccccc3)c3ccc(F)cc3)c2)cc1	-24.7%	-6.3	?	?	-4.5%	20.6µM*
CCOc1ccccc1C(=O)Nc1ccc2nc3n(c(=O)c2c1)CCCCC3	-20.3%	-12.6	-9.2%	2.59µM*	0.8%	?
CCc1ccc(CNC(=O)CCCN2C(=O)c3cccnc3Oc3ccc(Cl)cc32)cc1	-15.7%	.	-27.0%	18.4µM*	.	20.6µM*
CSc1cccc(CN2CCCC(CO)(Cc3cccc(Cl)c3)C2)c1 (stereo not given)	-2.3%	-7.6	1.0%	12.0%	-0.7%	-4.9%
CCC(C)(C)C1CCC2(CC1)NC(=O)N(CC(=O)NCCc1c[nH]c3ccccc13)C2=O (stereo not given)	-1.6%	-21.4	-4.2%	16.4µM*	-3.2%	16.4µM*
Cc1ccc(C2CC(C(F)(F)F)n3ncc(C(=O)NCc4ccco4)c3N2)cc1 (stereo not given)	-6.7%	-19.1	-16.7%	?	-4.1%	-27.9%
COc1ccc(CNC(=O)c2ccc3c(Cl)c4c(nc3c2)CCCC4)c(OC)c1	6.3%	.	?	23.1µM*	.	?
COc1cc(/C=C/c2ccc(O)cc2)cc(OC)c1	-37.4%	-22.1	-10.1%	?	3.7%	?
C=CCN1C(=O)c2ccc(C(=O)NCCOc3ccccc3F)cc2C1=O	-9.3%	3.8	4.1%	5.8%	-1.5%	-3.9%
Fc1ccc(CCNC(=S)Nc2ccc(F)cc2)cc1	-3.5%	1.7	21.8%	18.4µM*	2.0%	?
SMILES	HepG2 tox	IL1B secr inh	TGFb inhibitor	TDP1 cell noCPT	S-ASM inh	TDP1 cell CPT
CCOC(=O)C1CCCN(C(=O)/C(=C/c2ccco2)NC(=O)c2ccccc2)C1 (stereo not given)	-7.6%	11.6	-2.3%	0.7%	1.6%	2.8%
O=C(NCCc1ccccc1)c1ccc(-c2cccnc2)c2ccoc12	-27.6%	-26.1	-0.9%	14.6µM*	.	?
Cn1cccc1-c1nc2ccc(NC(=O)c3cccs3)cc2[nH]1	-27.7%	?	8.4%	15.8µM*	-9.0%	?
CCN(Cc1ccc(C#CCCO)cc1)CC1CCCN(CCc2cccc(F)c2)C1 (stereo not given)	-45.7%	-23.2	-16.0%	20.6µM*	0.4%	?
COc1cc(-c2ccc(Cl)cn2)cc2c1OCCN(S(=O)(=O)C[C@]13CC[C@H](CC1=O)C3(C)C)C2	.	.	.	-6.4%	.	13.2%[9.04 µM]
O=C(O)c1ccc(C=NNC(=O)c2cccc3ccccc23)cc1	2.9%	23.2	-21.9%	?	6.4%	-26.6%
O=C1c2ccccc2-c2nnc(-c3ccc(F)cc3)cc21	-10.7%	12.7	-8.9%	9.2µM*	-1.7%	?
O=C1C2CC=CCC2C(=O)N1c1ccc(NCCc2ccccc2)c([N+](=O)[O-])c1 (stereo not given)	-1.4%	17.7	-0.8%	23.1µM*	-15.8%	?
Cc1ccccc1Nc1cc(C(=O)NC2CCCC2)c2ccccc2n1	-2.5%	.	-14.4%	-18.7%	.	-26.5%
O=C(/C=C/c1ccc(Br)cc1)c1ccco1	-60.4%	-108.3*	?	16.4µM*	-0.7%	7.31µM*
O=C(O)c1ccc(NC(=O)c2cc3c([nH]c2=O)CCCC3=O)cc1	-15.2%	.	13.4%	-13.5%	.	-3.0%
COc1ccc(Nc2nc(-c3ccc4c(c3)NC(=O)CO4)cs2)cc1	4.2%	-12.6	3.0%	?	-5.6%	?
CCCC12CN3CCN(CC(C3)/C1=N\NC(=O)c1ccc(C(C)(C)C)cc1)C2	2.9%	15.4	7.4%	-5.7%	4.3%	-15.9%
CCC(C)NCCOCCOc1ccc(Cl)cc1Br (stereo not given)	13.4%	-79.9*	-24.4%	?	-2.8%	?
COc1ccc(/C=C/C(=O)Nc2cccc(S(=O)(=O)NC3=NCCCCC3)c2)c(OC)c1	-4.4%	-17.9	-15.7%	11.6µM*	-2.0%	16.4µM*
CC(=O)NC(c1ccc(F)c(F)c1)c1nc(-c2ccncc2)cs1 (stereo not given)	-9.8%	10.8	?	14.6µM*	.	18.4µM*

Screens as filed in PubChem BioAssay.
